According to the supplement of paper PMC4466236:
The full ranking holds about 33,000 sequences; the median of “E-score (dimensionless, -0.5 to 0.5)” is about -0.058, and the highest 2% start at about 0.35. The sample holds the highest values, similar sequences and a random draw of the others, so the mix is not that of the screen.

The sequences below were run on MvaT (assay: PBM 8-mer E-score (mean of HK and ME arrays) (E-score (dimensionless, -0.5 to 0.5)); higher = stronger relative binding preference).
In short: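 Full-length P. aeruginosa MvaT, with glutathione S-transferase fused to its N-terminus (cloned into pTH6838 by isothermal assembly), was tested by protein binding microarray using a previously described protocol. Two universal double-stranded 60-mer arrays (ME and HK) were used, each with a constant 25-mer primer region and a variable 35-mer region covering all 8-mers. The rank-based 8-mer E-score (-0.5 to 0.5) is the mean of the two arrays, parsed with a custom Python script.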

Sequence	PBM 8-mer E-score
GGGCTCCA	-0.168
CGCACCCC	-0.26
CTTAACTA	0.305
CTAATAAA	0.349
CACTATAA	0.312
CACCGGTG	-0.153
AGTAGGAT	-0.047
GAGTTAAA	0.25
ATTAAATA	0.421
CGATGGTC	-0.364
TCCTTCCA	-0.27
CTATATGA	0.124
GAATTTTA	0.254
CTTAATAC	0.286
TACAAATA	0.355
TAACTTAA	0.406
ATGAAACA	0.181
AATATGAA	0.329
GAAAAATA	0.317
ATCCCGCC	-0.0462
AGCGCAAA	0.162
ACACTTGC	-0.00708
GGGTATTA	0.288
GAATATAA	0.38
GGGTTGAC	-0.213

Sequence	PBM 8-mer E-score
GATTCTGA	-0.00658
CCTGCCTC	-0.249
AATGATTC	0.144
GCCGAACC	-0.115
ATTAATAC	0.41
AAAAAGTC	0.17
CAATATGC	0.0377
TGATAACA	0.16
ACACATTA	0.355
CTTTTATA	0.31
GCCACACC	-0.0459
AACCACTG	-0.0219
AATTAACC	0.262
ACTTTTAA	0.383
AATTCGAC	-0.053
ACATTATG	0.249
AAAGGTCC	-0.197
AAAGTTGT	0.264
AAGTTATC	0.256
ATTTTATC	0.202
CGCGATAA	0.143
AAGTATAA	0.379
AGAAACGG	-0.0989
GGGTCCAC	-0.22
AAACCATA	0.251

Sequence	PBM 8-mer E-score
ATGTGGGA	0.0305
ATATAGAC	0.224
GATATACA	0.205
ATAGTTTC	0.275
ATTTAACC	0.195
ACCCATTA	0.241
CTTGCAAG	0.114
TAAAGTTA	0.315
GATATCTA	0.267
CTGAATAA	0.226
GTAGTTAA	0.283
AATAATAG	0.402
GGTGCGCA	-0.0657
CTACAATA	0.244
AATTTAAT	0.431
CTCGTCGC	-0.208
AACAAATG	0.172
AACATAAA	0.286
AGGCTAAG	-0.0142
AAATAGTC	0.235
CGAGGTAC	-0.301
GAATAACA	0.2
GAACATTA	0.276
AAACTTTC	0.312
GGGCGCTA	-0.265

Sequence	PBM 8-mer E-score
CTAACTTC	0.168
CCTATAAC	0.186
AACATTTG	0.103
CACGCATC	-0.154
TAAATATA	0.442
CAAAACAC	0.0954
AGTATAAC	0.36
TCAAATAA	0.28
ATGCGGTA	-0.111
AAGAGACT	-0.04
CTGCGCAA	-0.0818
GTGTGGGA	0.0582
AACGCTGC	0.0312
ATGTCGAC	0.0419
GAACCTGA	-0.0412
ATGCATGA	-0.142
TAGTTATA	0.402
GGATATAC	0.208
CGTCTCAA	-0.0154
AAGTTATA	0.442
CTAGCCTA	-0.138
ACCTATGG	-0.149
ATAAGTAT	0.356
ACAAATAT	0.405
GAATTATC	0.147

Sequence	PBM 8-mer E-score
GATTATAC	0.223
ACATTATA	0.396
AATATAAG	0.351
ATCACGGG	-0.203
ATAATATA	0.475
CTTAAACA	0.156
AATAAAAC	0.341
GCATTGGA	-0.0184
CCAAATTA	0.228
ATAAAAGA	0.263
GCCTACGA	-0.271
ATCATAAG	0.161
ATGTTAAG	0.178
GCTGCTAA	-0.101
CCAATGAA	-0.1
GATAGAAA	0.105
ATTATGTC	0.305
AACCTGGA	-0.275
GAGATCGC	-0.123
ATTTTTTC	0.132
ACAGACTA	0.136
GTAGTTTA	0.297
CACTATTA	0.357
GATTAAGA	0.157
TTAAGTAA	0.328

Sequence	PBM 8-mer E-score
AAATTCCG	0.108
CAATAAAA	0.286
CCGATATA	0.333
ATGAATTA	0.295
ATAAATCG	0.255
GGGTTCAC	-0.111
ATTAATTC	0.415
CACGTCTC	-0.173
ACGAGGCT	-0.135
TATATCAA	0.352
CCCGGATA	-0.0749
CCATATTA	0.353
GCAATTAC	0.169
ATAATGTA	0.401
ATCTTATA	0.238
GAATAAAC	0.192
AACCATCA	-0.0905
GACATATA	0.362
AGATTATC	0.255
ACAATACG	0.0961
CATTTAAG	0.287
ACTTTTAT	0.363
AAGTATTA	0.388
GAGGGGAC	-0.373
AGGGGGTG	-0.316

Sequence	PBM 8-mer E-score
ATATTACA	0.386
GTAATGAA	0.00633
AATCAATA	0.283
ACGTGGCC	-0.18
AAAGTTAG	0.353
AGTAAATA	0.361
GCTAGAGA	-0.188
CTAATGAA	0.132
ATTATCAC	0.24
CCCTGATC	-0.224
CACATAAA	0.179
AGCGCGAT	-0.196
ATATTGTA	0.376
AATGTTAT	0.372
AGATATCA	0.194
TTAAATAA	0.445
GTTGTTAA	0.257
CCAGATAA	0.165
AATATACC	0.324
ACAGGCCG	-0.147
AGTATAAT	0.336
AGCGGGAT	-0.138
AATATGTG	0.368
